# In the supplement of paper PMC8728848:
# This is one part of a sample in which the strongest signals are shown more often than they occur.
# Experiments:
# Assay in all cases: glycan array binding signal (z-score within array); higher = stronger binding
# Settings in all cases: glycan notation: IUPAC condensed, linker removed
# [1] = target: Fuc(a1-2)Gal(b1-3)GlcNAc(b1-2)Man(a1-3)[Fuc(a1-2)Gal(b1-3)GlcNAc(b1-2)Man(a1-6)]Man(b1-4)GlcNAc(b1-4)GlcNAc
# Method in brief: (§1)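 From the Consortium for Functional Glycomics database, 3228 arrays were curated, keeping only those whose protein sequence was available. Binding is given as a within-array Z-score averaged across arrays sharing a protein sequence and across linkers. Negative Z-scores can be read as non-binding.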
# [2] = target: Fuc(a1-2)Gal(b1-3)GlcNAc(b1-3)[Gal(b1-4)GlcNAc(b1-6)]Gal(b1-4)Glc
# Method in brief: as §1
# [3] = target: Fuc(a1-2)Gal(b1-3)[Fuc(a1-4)]GlcNAc
# Method in brief: as §1
# [4] = target: Fuc(a1-2)Gal(b1-4)GlcNAc(b1-3)Gal(b1-4)GlcNAc(b1-2)Man(a1-3)[Fuc(a1-2)Gal(b1-4)GlcNAc(b1-3)Gal(b1-4)GlcNAc(b1-2)Man(a1-6)]Man(b1-4)GlcNAc(b1-4)GlcNAc
# Method in brief: as §1
# [5] = target: Fuc(a1-2)Gal(b1-4)GlcNAc(b1-3)[Fuc(a1-2)Gal(b1-4)GlcNAc(b1-6)]GalNAc
# Method in brief: as §1
# [6] = target: Fuc(a1-2)[Gal(a1-3)]Gal(b1-4)GlcNAc
# Method in brief: as §1
# [7] = target: Fuc(a1-2)[Gal(a1-4)]Gal(b1-4)GlcNAc
# Method in brief: as §1
# [8] = target: Fuc(a1-2)[GalNAc(a1-3)]Gal
# Method in brief: as §1
# [9] = target: Fuc(a1-2)[GalNAc(a1-3)]Gal(b1-4)GlcNAc(b1-2)Man(a1-3)[Fuc(a1-2)[GalNAc(a1-3)]Gal(b1-4)GlcNAc(b1-2)Man(a1-6)]Man(b1-4)GlcNAc(b1-4)[Fuc(a1-6)]GlcNAc
# Method in brief: as §1
# [10] = target: Fuc(a1-2)[GalNAc(a1-3)]Gal(b1-4)GlcNAc(b1-6)GalNAc
# Method in brief: as §1
# [11] = target: Fuc(a1-2)[GalNAc(a1-3)]Gal(b1-4)[Fuc(a1-3)]GlcNAc(b1-3)GalNAc
# Method in brief: as §1
# [12] = target: Fuc(a1-3)[Gal(b1-4)]GlcNAc6S
# Method in brief: as §1
# [13] = target: Gal(a1-3)Gal(b1-4)GlcNAc(b1-2)Man
# Method in brief: as §1
# [14] = target: Gal(a1-3)Gal(b1-4)GlcNAc(b1-2)Man(a1-3)[Gal(a1-3)Gal(b1-4)GlcNAc(b1-2)Man(a1-6)]Man(b1-4)GlcNAc(b1-4)GlcNAc
# Method in brief: as §1
# [15] = target: Gal(a1-3)Gal(b1-4)GlcNAc(b1-3)GalNAc
# Method in brief: as §1
# [16] = target: Gal(a1-3)[Gal(a1-4)]Gal(b1-4)GlcNAc
# Method in brief: as §1
# [17] = target: Gal(a1-4)Gal(b1-3)GlcNAc(b1-2)Man(a1-3)[Gal(a1-4)Gal(b1-3)GlcNAc(b1-2)Man(a1-6)]Man(b1-4)GlcNAc(b1-4)GlcNAc
# Method in brief: as §1
# Gal(a1-4)Gal(b1-4)GlcNAc = target: Gal(a1-4)Gal(b1-4)GlcNAc
# Method in brief: as §1
# [18] = target: Gal(a1-4)Gal(b1-4)GlcNAc(b1-2)Man(a1-3)[Gal(a1-4)Gal(b1-4)GlcNAc(b1-2)Man(a1-6)]Man(b1-4)GlcNAc(b1-4)GlcNAc
# Method in brief: as §1
# [19] = target: Gal(a1-4)Gal(b1-4)GlcNAc(b1-3)Gal(b1-4)Glc
# Method in brief: as §1
# Gal(b1-3)Gal(b1-4)GlcNAc = target: Gal(b1-3)Gal(b1-4)GlcNAc
# Method in brief: as §1
# [20] = target: Gal(b1-3)GalNAc(a1-3)[Fuc(a1-2)]Gal(b1-4)Glc
# Method in brief: as §1
# [21] = target: Gal(b1-3)GalNAc(a1-3)[Fuc(a1-2)]Gal(b1-4)GlcNAc
# Method in brief: as §1
# [22] = target: Gal(b1-3)GlcNAc(a1-3)Gal(b1-4)GlcNAc
# Method in brief: as §1
# [23] = target: Gal(b1-3)GlcNAc(a1-6)Gal(b1-4)GlcNAc
# Method in brief: as §1
# [24] = target: Gal(b1-3)GlcNAc(b1-2)[Gal(b1-3)GlcNAc(b1-6)]Man(a1-6)[Gal(b1-3)GlcNAc(b1-2)Man(a1-3)]Man(b1-4)GlcNAc(b1-4)GlcNAc
# Method in brief: as §1
# [25] = target: Gal(b1-3)GlcNAc(b1-6)Gal(b1-4)GlcNAc
# Method in brief: as §1
# [26] = target: Gal(b1-3)[Neu5Ac(a2-6)]GalNAc
# Method in brief: as §1
# Gal(b1-4)GlcNAc(b1-2)Man = target: Gal(b1-4)GlcNAc(b1-2)Man
# Method in brief: as §1
# [27] = target: Gal(b1-4)GlcNAc(b1-2)[Gal(b1-4)GlcNAc(b1-4)]Man(a1-3)[Gal(b1-4)GlcNAc(b1-2)[Gal(b1-4)GlcNAc(b1-6)]Man(a1-6)]Man(b1-4)GlcNAc(b1-4)GlcNAc
# Method in brief: as §1
# [28] = target: Gal(b1-4)GlcNAc(b1-3)Gal(b1-4)GlcNAc(b1-3)Gal(b1-4)GlcNAc(b1-2)[Gal(b1-4)GlcNAc(b1-3)Gal(b1-4)GlcNAc(b1-3)Gal(b1-4)GlcNAc(b1-6)]Man(a1-6)[Gal(b1-4)GlcNAc(b1-3)Gal(b1-4)GlcNAc(b1-3)Gal(b1-4)GlcNAc(b1-2)Man(a1-3)]Man(b1-4)GlcNAc(b1-4)[Fuc(a1-6)]GlcNAc
# Method in brief: as §1
# [29] = target: Gal(b1-4)GlcNAc(b1-3)Gal(b1-4)GlcNAc(b1-3)Gal(b1-4)GlcNAc(b1-3)Gal(b1-4)GlcNAc(b1-3)Gal(b1-4)GlcNAc(b1-2)Man(a1-3)[Gal(b1-4)GlcNAc(b1-3)Gal(b1-4)GlcNAc(b1-3)Gal(b1-4)GlcNAc(b1-3)Gal(b1-4)GlcNAc(b1-3)Gal(b1-4)GlcNAc(b1-2)Man(a1-6)]Man(b1-4)GlcNAc(b1-4)GlcNAc
# Method in brief: as §1
# [30] = target: Gal(b1-4)GlcNAc(b1-3)Gal(b1-4)GlcNAc(b1-3)Gal(b1-4)GlcNAc(b1-3)Gal(b1-4)GlcNAc(b1-3)Gal(b1-4)GlcNAc(b1-2)[Gal(b1-4)GlcNAc(b1-3)Gal(b1-4)GlcNAc(b1-3)Gal(b1-4)GlcNAc(b1-3)Gal(b1-4)GlcNAc(b1-3)Gal(b1-4)GlcNAc(b1-6)]Man(a1-6)[Gal(b1-4)GlcNAc(b1-3)Gal(b1-4)GlcNAc(b1-3)Gal(b1-4)GlcNAc(b1-3)Gal(b1-4)GlcNAc(b1-3)Gal(b1-4)GlcNAc(b1-2)Man(a1-3)]Man(b1-4)GlcNAc(b1-4)[Fuc(a1-6)]GlcNAc
# Method in brief: as §1
# Gal6S(b1-4)Glc = target: Gal6S(b1-4)Glc
# Method in brief: as §1
# [31] = target: GalNAc(b1-3)Gal(a1-4)Gal(b1-4)GlcNAc(b1-3)Gal(b1-4)Glc
# Method in brief: as §1
# GalNAc6S(b1-4)GlcNAc = target: GalNAc6S(b1-4)GlcNAc
# Method in brief: as §1
# [32] = target: GlcA3S(b1-3)Gal(b1-4)GlcNAc(b1-3)Gal(b1-4)Glc
# Method in brief: as §1
# [33] = target: GlcNAc(a1-6)Gal(b1-4)GlcNAc
# Method in brief: as §1
# [34] = target: GlcNAc(b1-2)[GlcNAc(b1-4)]Man(a1-3)[GlcNAc(b1-4)][GlcNAc(b1-2)Man(a1-6)]Man(b1-4)GlcNAc(b1-4)GlcNAc
# Method in brief: as §1
# GlcNAc(b1-3)Fuc = target: GlcNAc(b1-3)Fuc
# Method in brief: as §1
# [35] = target: GlcNAc(b1-3)Gal(b1-4)GlcNAc(b1-3)Gal(b1-4)GlcNAc(b1-3)Gal(b1-4)GlcNAc(b1-3)Gal(b1-4)GlcNAc(b1-2)Man(a1-3)[GlcNAc(b1-3)Gal(b1-4)GlcNAc(b1-3)Gal(b1-4)GlcNAc(b1-3)Gal(b1-4)GlcNAc(b1-3)Gal(b1-4)GlcNAc(b1-2)Man(a1-6)]Man(b1-4)GlcNAc(b1-4)[Fuc(a1-6)]GlcNAc
# Method in brief: as §1
# [36] = target: GlcNAc(b1-3)[GlcNAc(b1-4)][GlcNAc(b1-6)]GlcNAc
# Method in brief: as §1
# [37] = target: Neu5Ac(a2-3)Gal(b1-3)GlcNAc(b1-2)Man(a1-3)[Neu5Ac(a2-3)Gal(b1-3)GlcNAc(b1-2)Man(a1-6)]Man(b1-4)GlcNAc(b1-4)GlcNAc
# Method in brief: as §1
# [38] = target: Neu5Ac(a2-3)Gal(b1-3)GlcNAc(b1-3)GalNAc
# Method in brief: as §1
# [39] = target: Neu5Ac(a2-3)Gal(b1-4)GlcNAc(b1-2)[Neu5Ac(a2-3)Gal(b1-4)GlcNAc(b1-4)]Man(a1-3)[GlcNAc(b1-4)][Neu5Ac(a2-3)Gal(b1-4)GlcNAc(b1-2)[Neu5Ac(a2-3)Gal(b1-4)GlcNAc(b1-6)]Man(a1-6)]Man(b1-4)GlcNAc(b1-4)GlcNAc
# Method in brief: as §1
# [40] = target: Neu5Ac(a2-3)Gal(b1-4)GlcNAc(b1-3)[Neu5Ac(a2-3)Gal(b1-4)GlcNAc(b1-6)]GalNAc
# Method in brief: as §1
# [41] = target: Neu5Ac(a2-3)Gal(b1-4)GlcNAc(b1-6)[Neu5Ac(a2-3)Gal(b1-3)]GalNAc
# Method in brief: as §1
# [42] = target: Neu5Ac(a2-3)Gal(b1-4)GlcNAc6S
# Method in brief: as §1
# [43] = target: Neu5Ac(a2-6)Gal(b1-4)GlcNAc(b1-2)Man(a1-6)[Man(a1-3)]Man(b1-4)GlcNAc(b1-4)GlcNAc
# Method in brief: as §1
# [44] = target: Neu5Ac(a2-8)Neu5Ac(a2-3)[GalNAc(b1-4)]Gal(b1-4)Glc
# Method in brief: as §1
binder,measurement,setting,value
"CGL (Crenomytilus grayanus), H2FH31 (protein) MTTFLIKHKASGKFLHPYGGSSNPANNTKLVLHSDIHERMYFQFDVVDERWGYIKHVASGKIVHPYGGQANPPNETNMVLHQDRHDRALFAMDFFNDNIMHKGGKYIHPKGGSPNPPNNTETVIHGDKHAAMEFIFVSPKNKDKRVLVYA",glycan array binding signal (z-score),[1],-0.195
same,glycan array binding signal (z-score),[2],-0.054
same,glycan array binding signal (z-score),[3],-0.372
same,glycan array binding signal (z-score),[4],0.855
same,glycan array binding signal (z-score),[5],-0.067
same,glycan array binding signal (z-score),[6],-0.063
same,glycan array binding signal (z-score),[7],4.38
same,glycan array binding signal (z-score),[8],-0.106
same,glycan array binding signal (z-score),[9],-0.23
same,glycan array binding signal (z-score),[10],-0.096
same,glycan array binding signal (z-score),[11],-0.217
same,glycan array binding signal (z-score),[12],-0.324
same,glycan array binding signal (z-score),[13],1.69
same,glycan array binding signal (z-score),[14],5.84
same,glycan array binding signal (z-score),[15],3.54
same,glycan array binding signal (z-score),[16],3.32
same,glycan array binding signal (z-score),[17],4.07
same,glycan array binding signal (z-score),Gal(a1-4)Gal(b1-4)GlcNAc,3.63
same,glycan array binding signal (z-score),[18],8.66
same,glycan array binding signal (z-score),[19],4.55
same,glycan array binding signal (z-score),Gal(b1-3)Gal(b1-4)GlcNAc,-0.077
same,glycan array binding signal (z-score),[20],-0.352
same,glycan array binding signal (z-score),[21],-0.341
same,glycan array binding signal (z-score),[22],0.396
same,glycan array binding signal (z-score),[23],0.803
same,glycan array binding signal (z-score),[24],1.87
same,glycan array binding signal (z-score),[25],0.949
same,glycan array binding signal (z-score),[26],-0.398
same,glycan array binding signal (z-score),Gal(b1-4)GlcNAc(b1-2)Man,-0.334
same,glycan array binding signal (z-score),[27],1.1
same,glycan array binding signal (z-score),[28],3.3
same,glycan array binding signal (z-score),[29],3.18
same,glycan array binding signal (z-score),[30],3.77
same,glycan array binding signal (z-score),Gal6S(b1-4)Glc,-0.407
same,glycan array binding signal (z-score),[31],0.074
same,glycan array binding signal (z-score),GalNAc6S(b1-4)GlcNAc,-0.377
same,glycan array binding signal (z-score),[32],-0.414
same,glycan array binding signal (z-score),[33],-0.356
same,glycan array binding signal (z-score),[34],-0.324
same,glycan array binding signal (z-score),GlcNAc(b1-3)Fuc,-0.323
same,glycan array binding signal (z-score),[35],-0.279
same,glycan array binding signal (z-score),[36],-0.327
same,glycan array binding signal (z-score),[37],-0.382
same,glycan array binding signal (z-score),[38],-0.337
same,glycan array binding signal (z-score),[39],-0.348
same,glycan array binding signal (z-score),[40],-0.248
same,glycan array binding signal (z-score),[41],-0.386
same,glycan array binding signal (z-score),[42],-0.278
same,glycan array binding signal (z-score),[43],-0.418
same,glycan array binding signal (z-score),[44],-0.366
